Hits are enriched below; roughly 4.1% of the tested compounds scored in any of these assays.
PglD DTNB: C. jejuni PglD acetyltransferase inhibitors, primary screen, biochemical, DTNB colorimetric, single point | UDP-N-acetylbacillosamine N-acetyltransferase PglD (Campylobacter jejuni) | purified PglD enzyme, DTNB colorimetric CoA detection | inhibition, % at 12.5 µM | 360,000 compounds, 0.098% hits | AID 602405, 2012; in the data active = inhibition above about 16%, passing the limit was not always enough; inconclusive = no clear call, values can overlap the other calls
ALR H2O2 inh: inhibitors of human ALR sulfhydryl oxidase, primary screen, biochemical, H2O2 detection, HRP-luminol luminescence, single point. purified ALR, DTT oxidation. inhibition, % (concentration not given with the values). 290,000 compounds, 3.8% hits. AID 485317, 2010;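 active = mean replicate inhibition above about 79%, with every replicate also reaching it, limit read from the data; inconclusive = only one of the two criteria met; inactive = mean below limit and not every replicate reaching it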
F508del corr: F508del CFTR correction, initial screen, CFBE line, single point; 350,000 compounds, 0.36% hits; activity (quench increase), % at 7.58 µM; CFBE cells, YFP halide quenching; stimulated with forskolin plus potentiator P3; % fluorescence drop versus neutral controls;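 active = mean added fluorescence quench of at least 8% versus neutral control, with both replicates also reaching 8%; inconclusive = only one of the mean or replicate conditions met; inactive = mean below 8% and not both replicates reaching 8%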;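 also: cells transiently co-express mutant CFTR-F508del with the halide-sensitive YFP; corrector assay measuring rescue of mutant channel to the surface after 24 h compound exposure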
NSD2 inh: NSD2 histone methyltransferase inhibitors, primary screen, biochemical, AlphaScreen, single concentration, set 2; inhibition, % at 12.5 µM; NSD2 peptide methylation, 120 min; 310,000 compounds, 0.54% hits; Histone-lysine N-methyltransferase NSD2 (Homo sapiens), O96028; in the data active = inhibition above about 50%
Target sequence (O96028 whole entry, looked up): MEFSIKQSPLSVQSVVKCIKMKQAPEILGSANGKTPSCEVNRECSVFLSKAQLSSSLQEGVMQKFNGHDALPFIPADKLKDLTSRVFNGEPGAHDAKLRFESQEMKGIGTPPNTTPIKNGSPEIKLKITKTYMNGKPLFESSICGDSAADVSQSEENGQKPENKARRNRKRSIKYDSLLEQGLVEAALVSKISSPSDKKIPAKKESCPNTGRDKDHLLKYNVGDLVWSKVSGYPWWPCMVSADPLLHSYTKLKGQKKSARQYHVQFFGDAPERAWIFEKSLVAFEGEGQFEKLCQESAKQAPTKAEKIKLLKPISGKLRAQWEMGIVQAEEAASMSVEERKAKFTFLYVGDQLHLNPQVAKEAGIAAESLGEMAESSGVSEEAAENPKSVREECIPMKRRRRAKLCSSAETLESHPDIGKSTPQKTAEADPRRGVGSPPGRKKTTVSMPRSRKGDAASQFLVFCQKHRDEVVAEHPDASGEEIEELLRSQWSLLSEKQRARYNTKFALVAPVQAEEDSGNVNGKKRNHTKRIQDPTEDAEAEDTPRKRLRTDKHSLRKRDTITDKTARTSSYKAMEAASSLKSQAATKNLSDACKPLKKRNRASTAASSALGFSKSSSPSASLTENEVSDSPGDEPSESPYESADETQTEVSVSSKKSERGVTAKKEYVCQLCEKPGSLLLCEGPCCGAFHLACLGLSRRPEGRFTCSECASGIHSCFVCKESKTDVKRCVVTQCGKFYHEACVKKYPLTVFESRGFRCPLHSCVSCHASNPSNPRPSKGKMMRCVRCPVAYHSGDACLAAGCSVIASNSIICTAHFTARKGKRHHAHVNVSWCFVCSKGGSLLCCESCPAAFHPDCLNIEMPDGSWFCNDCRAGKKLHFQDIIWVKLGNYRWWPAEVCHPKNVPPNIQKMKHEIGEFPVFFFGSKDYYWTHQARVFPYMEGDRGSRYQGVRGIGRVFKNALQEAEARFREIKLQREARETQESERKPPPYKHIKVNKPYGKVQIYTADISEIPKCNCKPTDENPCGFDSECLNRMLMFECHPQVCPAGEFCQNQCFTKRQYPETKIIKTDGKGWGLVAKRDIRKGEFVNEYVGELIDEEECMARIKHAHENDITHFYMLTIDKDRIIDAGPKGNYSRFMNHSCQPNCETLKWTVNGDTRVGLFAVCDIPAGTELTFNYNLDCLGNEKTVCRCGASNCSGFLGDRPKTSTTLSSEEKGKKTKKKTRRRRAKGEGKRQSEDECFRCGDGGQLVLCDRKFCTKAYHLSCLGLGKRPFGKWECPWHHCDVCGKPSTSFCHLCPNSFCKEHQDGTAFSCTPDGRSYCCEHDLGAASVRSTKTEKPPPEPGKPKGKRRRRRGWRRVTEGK
CASP6 VEID inh: human caspase-6 inhibitors, primary screen, biochemical, VEID-R110 fluorescence, single point, set 2 | purified caspase-6, Z-VEID-R110 cleavage fluorescence | inhibition, % at 12.5 µM | 350,000 compounds, 0.53% hits | AID 686996, 2013;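 active = mean inhibition across replicates at least about 35%, with every replicate also reaching that limit, limit read from the data; inconclusive = only one of the two criteria met; inactive = neither criterion met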
HIV Env fusion: inhibitors of HIV-1 Env-driven cell-cell fusion, primary screen, HeLa-JRFL effector, CEM21 target cells, luciferase | inhibition, % at 12.3 µM | 360,000 compounds, 1.1% hits | AID 651610, 2012;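 active = mean replicate inhibition score of at least 50 and every replicate individually at or above 50; inconclusive = only one of the two criteria met; inactive = mean below 50 and not all replicates reaching 50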
Alpha artifact: AlphaScreen signal interference with preloaded methylated product, dose response, artefact control for NSD2 inhibitor project, biochemical, cherry-picked samples. shares compounds with NSD2 inh. AlphaScreen artifact counterscreen, preloaded methylated H4 peptide. AC35, µM (doses to about 10 µM). 1,500 compounds, 9.4% hits; call rule not given here
Each line names hits and unclear results; the compound was inactive in the other large screens (follow-up assays come after a bar, where shown).

CCN(CC)Cc1cc(O)c(CN(CC)CC)cc1O	NSD2 inh 100 (no result: PglD DTNB, ALR H2O2 inh) | Alpha artifact inactive
COc1ccc2nc(C)cc(SCC(=O)N/N=C/c3ccc(O)c(O)c3)c2c1	ALR H2O2 inh 88.3, NSD2 inh 66.5 (no result: PglD DTNB) | Alpha artifact inactive
COc1ccc(N(CC(=O)NCCSc2ccccn2)S(C)(=O)=O)cc1	NSD2 inh 126.6 (no result: F508del corr) | Alpha artifact inactive
CCCCn1c(N)c(N(CCC(C)C)C(=O)COC(=O)c2ccc([N+](=O)[O-])s2)c(=O)[nH]c1=O	NSD2 inh 53, CASP6 VEID inh 95 | Alpha artifact inactive
COC(=O)c1ccc(NC(=O)c2ccc(NS(=O)(=O)c3cccc4cccnc34)cc2)cc1	none (no result: F508del corr, CASP6 VEID inh, HIV Env fusion)
O=C(NNC1=Nc2ccccc2SC1)c1ccc(F)cc1	none (no result: PglD DTNB)
CN(C)c1ccc(N/C=C/C(=O)c2ccccc2)cc1	none (no result: F508del corr, CASP6 VEID inh)
Cc1ccc(C(=O)NC2(O)C(=O)c3ccccc3C2=O)cc1C	NSD2 inh 110 | Alpha artifact inactive
Cc1nn(CC(=O)Nc2nnc(C(C)C)s2)c(=O)c2ccccc12	NSD2 inh 59 (no result: PglD DTNB) | Alpha artifact inactive
COc1cc(OC)c(-c2c3cc(O)c(=O)cc-3oc3cc(O)c(O)cc23)cc1OC	ALR H2O2 inh inconclusive, F508del corr 20.7, NSD2 inh 142.7, CASP6 VEID inh 64.2 (no result: PglD DTNB, HIV Env fusion) | Alpha artifact 0.854µM
CC(=O)N=Cc1c(C)c(C#N)c(=O)n(C)c1O	NSD2 inh 101 (no result: PglD DTNB, ALR H2O2 inh) | Alpha artifact inactive
C[C@@H]1CN([C@@H](C)CO)C(=O)c2cc(NS(=O)(=O)c3ccccc3)ccc2O[C@@H](C)CCCCO[C@H]1CN(C)S(=O)(=O)c1ccc(Cl)cc1	none (no result: PglD DTNB, ALR H2O2 inh, NSD2 inh, HIV Env fusion)
CCCCN(CC)CCNC(=O)c1cc2c(-c3ccccc3F)nn(C)c2s1	NSD2 inh 86 | Alpha artifact inactive
COCC(=O)N1CC(=O)N2[C@@H](CO)[C@H](c3ccc(C#CC(C)C)cc3)[C@@H]2C1	none (no result: PglD DTNB, ALR H2O2 inh, NSD2 inh, HIV Env fusion)
CC1CC(C)CN(C(=O)CNS(=O)(=O)c2ccc(Br)s2)C1 (stereo unspecified)	none (no result: ALR H2O2 inh, F508del corr, NSD2 inh, CASP6 VEID inh)
Cc1cc2ccccn2c1C(=O)c1ccc([N+](=O)[O-])o1	NSD2 inh 61.2 | Alpha artifact inactive
CCN1CCCCC(=N/O)/C(=N/O)CCCC1	NSD2 inh 71 | Alpha artifact inactive
COc1ccc2c3c([nH]c2c1)[C@@H](CO)N(Cc1ccccc1OC)CC31CN(C)C1	none (no result: PglD DTNB, ALR H2O2 inh, NSD2 inh, CASP6 VEID inh, HIV Env fusion)
Cc1csc(SCC(=O)Nc2ccc3c(c2)OCCO3)n1	NSD2 inh 62.0 (no result: PglD DTNB) | Alpha artifact inactive
CC(=O)c1ccc(N2CCCC2)c(F)c1	none (no result: PglD DTNB, F508del corr, NSD2 inh, CASP6 VEID inh, HIV Env fusion)
CCCNC(=O)N(C)C[C@@H]1Oc2ncc(C#C[C@@H](C)O)cc2C(=O)N([C@@H](C)CO)C[C@H]1C	none (no result: ALR H2O2 inh, NSD2 inh)
CCc1ccc2[nH]c(=O)c(C(c3nnnn3Cc3ccccc3)N3CCOCC3)cc2c1 (stereo unspecified)	none (no result: F508del corr, CASP6 VEID inh)
COc1ccc(C)cc1COC(=O)c1[nH]c(C)c(C(C)=O)c1C	NSD2 inh 54.6 | Alpha artifact inactive
CCOc1ccc(C=NNc2ccc(S(=O)(=O)Nc3ccccc3C(=O)O)cc2[N+](=O)[O-])cc1OC	none (no result: PglD DTNB, ALR H2O2 inh, F508del corr, CASP6 VEID inh, HIV Env fusion)
O=C1ON=C(c2ccccc2)/C1=C/c1ccc(O)cc1	ALR H2O2 inh 87, NSD2 inh 63 | Alpha artifact inactive
O=C1C=CC(=O)c2c(O)c(N3CCN(CCOCCO)CC3)c(Br)c(O)c21	NSD2 inh 81, CASP6 VEID inh 97, HIV Env fusion 61 (no result: PglD DTNB, ALR H2O2 inh) | Alpha artifact inactive
COc1ccc2nc(NC(=O)CS(=O)(=O)c3ccc(C)cc3)sc2c1	NSD2 inh 69 | Alpha artifact inactive
COc1ccc(S(=O)(=O)N(C)C[C@@H]2OCCCC[C@@H](C)Oc3ccc(NC(=O)CCC(F)(F)F)cc3C(=O)N([C@@H](C)CO)C[C@@H]2C)cc1	none (no result: ALR H2O2 inh, NSD2 inh)
O=C(c1ccc(S(=O)(=O)N2CCOCC2)cc1)N(c1cccc(Cl)c1)C1C=CS(=O)(=O)C1 (stereo unspecified)	NSD2 inh 83.2 (no result: ALR H2O2 inh) | Alpha artifact inactive
Cc1ccccc1-n1c(SCC(=O)Nc2c(C)cccc2C)nc(O)cc1=O	none
CC(C)CN(C(=O)COC(=O)c1ccc([N+](=O)[O-])s1)c1c(N)n(Cc2ccccc2)c(=O)[nH]c1=O	NSD2 inh 65, CASP6 VEID inh 82 | Alpha artifact inactive
CCCCSc1nc(O)c(C2OC(=O)c3c2ccc(OC)c3OC)c(=O)n1C (stereo unspecified)	ALR H2O2 inh inconclusive (no result: PglD DTNB, F508del corr, CASP6 VEID inh)
CN(C)C(=O)[C@@H]1[C@@H](CO)[C@@H]2Cn3c(ccc(-c4ccccc4F)c3=O)[C@H]1N2C	none (no result: ALR H2O2 inh, NSD2 inh, HIV Env fusion)
COc1ccc(-c2cn[nH]c2N)cc1	ALR H2O2 inh 91.2, NSD2 inh 62.6 (no result: F508del corr, CASP6 VEID inh, HIV Env fusion) | Alpha artifact inactive
Cc1ccc(S(=O)(=O)N(C)C[C@@H]2OCCCC[C@H](C)Oc3ccc(N(C)C)cc3C(=O)N([C@H](C)CO)C[C@@H]2C)cc1	none (no result: PglD DTNB, ALR H2O2 inh, NSD2 inh, CASP6 VEID inh)
COCC(=O)N(C)C[C@H]1Oc2ncc(-c3ccccc3F)cc2C(=O)N([C@@H](C)CO)C[C@@H]1C	none (no result: ALR H2O2 inh, NSD2 inh, CASP6 VEID inh)
O=C(O)c1ccc(CSc2n[nH]c(-c3ccco3)n2)cc1	NSD2 inh 108.3 (no result: F508del corr, CASP6 VEID inh) | Alpha artifact inactive
Cc1nn2c3ccccc3n(CCN3CCCCC3)c2nc1=O	NSD2 inh 110.1 (no result: F508del corr, CASP6 VEID inh, HIV Env fusion) | Alpha artifact inactive
CN(C)c1ccc(N=c2sc3ccccc3n2C)cc1	ALR H2O2 inh 98.8, NSD2 inh 57.1 (no result: F508del corr, CASP6 VEID inh) | Alpha artifact 8.9µM
NC1(C(=O)O)CSSC1	NSD2 inh 76.1 (no result: PglD DTNB, ALR H2O2 inh) | Alpha artifact inactive
CCCC(=O)Nc1cc(C)cn(Cc2c(F)cccc2Cl)c1=O	NSD2 inh 76 | Alpha artifact inactive
Cc1ccc(NC(=S)Nc2cccc3cnccc23)cc1C	none
CO[C@H]1CN(C)C(=O)c2cc(NS(=O)(=O)c3ccc(Cl)cc3)ccc2OC[C@H](C)NC[C@H]1C	none (no result: ALR H2O2 inh, NSD2 inh)
O=C(N[C@@H]1CC[C@@H](CCNS(=O)(=O)Cc2ccccc2)O[C@H]1CO)c1cnccn1	none (no result: ALR H2O2 inh, NSD2 inh)
S=c1[nH]c(-c2ccccc2)cn1/N=C/c1cccs1	none (no result: NSD2 inh)
O=C(c1ccccc1F)N(Cc1cccs1)C1CCS(=O)(=O)C1 (stereo unspecified)	NSD2 inh 85 | Alpha artifact inactive
CC(=O)c1ccc(NC(=S)Nc2cccc3cnccc23)cc1	NSD2 inh 81.4 (no result: PglD DTNB) | Alpha artifact inactive

Source: PubChem BioAssay
